Results from article PMC4336329 (PLoS ONE, 2015).
Among all 310,000 compounds or so, about 14,000 (4.5%) showed an effect of 50% or more. The effect is printed as a negative number. This excerpt belongs to a sample that is enriched for strong results.

What follows are compounds tested against human ether-à-go-go-related gene (hERG) potassium channel (human, UniProt Q12809) (assay: primary screen, population patch clamp on CHO cells stably expressing hERG; higher = less effect of the substance).
Sequence of human ether-à-go-go-related gene (hERG) potassium channel (Q12809 whole entry, looked up): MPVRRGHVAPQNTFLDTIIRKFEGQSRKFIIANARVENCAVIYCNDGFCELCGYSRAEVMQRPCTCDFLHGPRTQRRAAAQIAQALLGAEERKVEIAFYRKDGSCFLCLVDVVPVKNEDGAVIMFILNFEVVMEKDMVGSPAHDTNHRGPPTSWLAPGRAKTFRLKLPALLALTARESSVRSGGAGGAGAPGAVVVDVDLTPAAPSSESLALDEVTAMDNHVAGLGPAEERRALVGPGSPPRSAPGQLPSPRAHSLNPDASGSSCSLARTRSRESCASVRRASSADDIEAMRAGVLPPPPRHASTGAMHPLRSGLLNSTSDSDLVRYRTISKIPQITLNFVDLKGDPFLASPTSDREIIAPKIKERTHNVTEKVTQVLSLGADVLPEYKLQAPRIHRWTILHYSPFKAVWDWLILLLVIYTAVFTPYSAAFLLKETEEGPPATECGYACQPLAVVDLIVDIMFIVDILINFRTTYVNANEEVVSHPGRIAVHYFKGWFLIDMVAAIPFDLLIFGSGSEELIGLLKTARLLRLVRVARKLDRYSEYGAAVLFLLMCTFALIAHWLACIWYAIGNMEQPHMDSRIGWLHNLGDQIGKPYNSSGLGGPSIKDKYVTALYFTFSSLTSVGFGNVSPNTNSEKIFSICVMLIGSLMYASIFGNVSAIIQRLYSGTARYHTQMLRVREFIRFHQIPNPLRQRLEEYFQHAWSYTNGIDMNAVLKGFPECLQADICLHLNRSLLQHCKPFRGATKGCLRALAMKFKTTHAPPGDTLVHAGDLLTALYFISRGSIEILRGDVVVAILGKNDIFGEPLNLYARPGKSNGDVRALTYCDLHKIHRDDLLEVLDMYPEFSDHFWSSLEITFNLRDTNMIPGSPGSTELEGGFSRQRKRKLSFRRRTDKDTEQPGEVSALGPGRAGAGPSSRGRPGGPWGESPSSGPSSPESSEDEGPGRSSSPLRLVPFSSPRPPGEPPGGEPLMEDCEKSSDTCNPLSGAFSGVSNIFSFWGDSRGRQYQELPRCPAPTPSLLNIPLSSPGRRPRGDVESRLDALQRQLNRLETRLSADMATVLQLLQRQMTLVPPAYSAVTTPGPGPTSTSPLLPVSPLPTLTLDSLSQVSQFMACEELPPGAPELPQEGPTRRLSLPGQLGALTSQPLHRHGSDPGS
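Also: peak tail current of the secondary pulse compared with the same well before compound.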

SMILES | hERG current change (%, negative = inhibition) at 10uM
CCc1ccccc1NC(=O)CN(C)C(=O)CSc1nc2cc(Cl)ccc2s1 | 17.8%
O=C(CC(Nc1cccc(Cl)c1Cl)C(=O)OCC(=O)c1cccs1)c1ccccc1 (centres unmarked) | -5.59%
COc1ccc(CCNCC(O)COc2cccc(Br)c2)cc1OC (centres unmarked) | -67.3%
Cc1ccc(-n2nnnc2-c2cnc(N3CCCC3)nc2C(F)(F)F)cc1 | -9.95%
CC1CCN(CC(O)COc2ccc(C(=O)c3ccccc3)cc2)CC1 (centres unmarked) | -67.4%
O=c1c2ccccc2oc2ccc(NCCCN3CCOCC3)cc12 | -41.9%
COc1cccc(N2CCN(C3C4CC5CC(C4)CC3C5)CC2)c1 (centres unmarked) | 2.54%
CCn1c(CC(=O)Nc2ccccc2F)nnc1SCC(=O)Nc1nnc(C)s1 | -22.2%
CCCNC(=S)NC1CC2CCCC(C1)N2Cc1ccc(F)cc1 (centres unmarked) | -60.6%
CC[C@H](C)C(N)c1cn([C@@H](CC(N)=O)C(=O)N2CCNCC2)nn1 (some centres unmarked) | -10.5%
O=C(NCCc1nc2ccccc2[nH]1)c1ccc(Br)o1 | 3.87%
CN(CC(=O)Nc1ccc(Cl)c(C(F)(F)F)c1)C(=O)CNC(=O)C1CCCCC1 | -31.5%
C/C(=N\NC(=O)CCC(=O)Nc1ccc(C)c(C)c1)C1CC1 | 10.7%
CC(C)N1C(=O)CCC1C(=O)NCCc1ccccc1 (centres unmarked) | -6.11%
Cc1cc(NC(=O)c2cccc3c2C(=O)N(C2CCCCC2)C3)ccc1Br | 13%
COCC(=O)N1CCCC(C(=O)c2ccc(-c3ccccc3)c(F)c2)C1 (centres unmarked) | -23.3%
Ic1ccccc1CN[C@@H]1C2CCN(CC2)[C@@H]1C(c1ccccc1)c1ccccc1.O.O=C(O)C(=O)O | -69.7%
CCS(=O)(=O)N1CCC(C(=O)Nc2cccc(F)c2)CC1 | -6.51%
COc1ccc(NC(=O)C2CCCN(S(=O)(=O)c3ccc4c(c3)CC(C)N4C(C)=O)C2)cc1 (centres unmarked) | 24.3%
O=C(NCc1cccs1)c1ccccc1[N+](=O)[O-] | -11.4%
O=C(C1CCCN(S(=O)(=O)c2cc(Cl)ccc2Cl)C1)N1CCOCC1 (centres unmarked) | -33.2%
NC1=NC[C@H](Cc2ccccc2)N1CCc1cccc(F)c1 | 6.16%

SMILES | hERG current change (%, negative = inhibition) at 10uM
O=C(CNS(=O)(=O)c1ccc(F)cc1)N1CCN(c2ccc(F)cc2)CC1 | -51.7%
COc1ccc(OC)c(C2=NOC(C(=O)NCc3cccs3)C2)c1 (centres unmarked) | -13.5%
c1ccc(CCC2CCCCN2Cc2cn[nH]c2-c2cc3ccccc3o2)nc1 (centres unmarked) | -74.9%
Cc1cc(N2CCN(S(=O)(=O)c3ccccc3)CC2)nc2c(C)cccc12 | 23.1%
Cc1ccc2nc(SC(C(=O)Nc3ccc(F)cc3)c3ccccc3)[nH]c2c1 (centres unmarked) | -1.38%
CCCc1cc(NCCCN(C)C)n2c(nc3ccccc32)c1C#N | 0.382%
COc1ccc(/C=C(\NC(=O)c2ccccc2)C(=O)NCCC(=O)O)cc1 | 26.3%
CCOc1ccc(NC(=O)CN2CCN(CC(=O)Nc3ccc(C(N)=O)cc3)CC2)cc1 | -72.6%
CCS(=O)(=O)N1Cc2ccccc2CC1C(=O)Nc1cccc(C)c1 (centres unmarked) | -4.95%
COc1cc(NC(=O)COc2cccc(C)c2C)ccc1NC(=O)c1ccco1 | 13%
Cc1ccc(CN2CCC(n3nccc3NC(=O)CCOc3ccccc3)CC2)cc1C | -48.2%
O=C(C1CCCCN1S(=O)(=O)c1ccccc1)N1CCCCC1 (centres unmarked) | -1.03%
CCc1ccccc1NC(=O)c1cc(-c2cccc(O)c2)on1 | 12.7%
COc1ccc(CN(CC(=O)NCc2ccc(F)cc2)C(=O)CCC(=O)Nc2ccccn2)cc1 | -28.2%
Cc1cccc(NC(=O)CNC(=O)COc2ccc(-c3ccc(C#N)cc3)cc2)c1C | 4.86%
O=C(CSc1nnc(CNC(=O)c2ccco2)o1)Nc1cccc(C(F)(F)F)c1 | -48.3%
CCOC(=O)C1CCCN(CC(O)COc2cccc(C)c2)C1.Cl (centres unmarked) | -23.7%
CN1C(C(=O)NCc2ccco2)CC2Cn3c(nc4cc(Cl)c(Cl)cc43)C21 (centres unmarked) | -43.2%
Cc1onc(-c2ccccc2)c1C(=O)Nc1ccc(S(=O)(=O)N2CCOCC2)cc1 | -29.6%
COc1ccc(-c2[nH]ncc2CN2CCCOc3c(cccc3OC)C2)c(OC)c1 | -48%
COc1ccc2c(c1OC)C(=O)OC2Nc1nc(-c2ccccc2)cs1 (centres unmarked) | 8.12%
N#CC1(NC(=O)CSc2nnc(C3CC3)n2C2CC2)CCCCC1 | -8.52%
